According to the supplement of paper PMC10849652:
Targets with a hit are over-represented here; the source holds about 7,900 in all. About 0.6% of all pairs of compound and target were hits. A number with no mark means an inactive call.

Assays:
Experiment in all cases: log2 fold change, soluble protein after heating vs DMSO (PISA); higher = thermal stabilisation; K562 cells, 10 uM, 30 min; active = over 0.2 and 3.5 SD of the protein, either way, in both replicates (recomputed)
[1] = compound: COC1=CC=C(C=C1)CN2C=CC3=C2C=C(C=C3)C(=O)NO
Outline: (§1)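 K562 cells at 2×10^6 cells/mL were exposed to 10 μM compound for 30 min, then aliquots were heated for 3 min across 48°C-58°C, pooled, and extracted in PBS containing 0.5% NP-40 at 4°C. The supernatant after 21,000xg for 90 min was taken as soluble protein and measured by TMTpro 16plex LC-MS/MS with channel sums equalised. Thermal stability is reported relative to control samples, with values from duplicates. Fold changes are given on a log2 scale.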

filanesib = compound: CON(C)C(=O)N1N=C(c2cc(F)ccc2F)S[C@@]1(CCCN)c1ccccc1 [filanesib]
Outline: as §1

zotarolimus = compound: CO[C@H]1C[C@@H]2CC[C@@H](C)[C@@](O)(O2)C(=O)C(=O)N2CCCC[C@H]2C(=O)O[C@H]([C@H](C)C[C@@H]2CC[C@H](n3cnnn3)[C@H](OC)C2)CC(=O)[C@H](C)/C=C(\C)[C@@H](O)[C@@H](OC)C(=O)[C@H](C)C[C@H](C)/C=C/C=C/C=C/1C [zotarolimus]
Outline: as §1

idasanutlin = compound: COc1cc(C(=O)O)ccc1NC(=O)[C@@H]1N[C@@H](CC(C)(C)C)[C@](C#N)(c2ccc(Cl)cc2F)[C@H]1c1cccc(Cl)c1F [idasanutlin]
Outline: as §1

alisertib = compound: COc1cc(Nc2ncc3c(n2)-c2ccc(Cl)cc2C(c2c(F)cccc2OC)=NC3)ccc1C(=O)O [alisertib]
Outline: as §1

[2] = compound: COc1cc2nc(-c3cc(F)ccc3O)nc(N[C@@H]3CNC[C@H]3C(C)(C)O)c2cc1OC
Outline: as §1

gefitinib = compound: COc1cc2ncnc(Nc3ccc(F)c(Cl)c3)c2cc1OCCCN1CCOCC1 [gefitinib]
Outline: as §1

[3] = compound: COc1cccc2cc(-c3nc([C@H]4CC[C@H](C(=O)O)CC4)n4ncnc(N)c34)[nH]c12
Outline: as §1

lapatinib = compound: CS(=O)(=O)CCNCc1ccc(-c2ccc3ncnc(Nc4ccc(OCc5cccc(F)c5)c(Cl)c4)c3c2)o1 [lapatinib]
Outline: as §1

pictilisib = compound: CS(=O)(=O)N1CCN(Cc2cc3nc(-c4cccc5[nH]ncc45)nc(N4CCOCC4)c3s2)CC1 [pictilisib]
Outline: as §1

Chain of UniProt Q13469 (Q13469 whole entry, looked up): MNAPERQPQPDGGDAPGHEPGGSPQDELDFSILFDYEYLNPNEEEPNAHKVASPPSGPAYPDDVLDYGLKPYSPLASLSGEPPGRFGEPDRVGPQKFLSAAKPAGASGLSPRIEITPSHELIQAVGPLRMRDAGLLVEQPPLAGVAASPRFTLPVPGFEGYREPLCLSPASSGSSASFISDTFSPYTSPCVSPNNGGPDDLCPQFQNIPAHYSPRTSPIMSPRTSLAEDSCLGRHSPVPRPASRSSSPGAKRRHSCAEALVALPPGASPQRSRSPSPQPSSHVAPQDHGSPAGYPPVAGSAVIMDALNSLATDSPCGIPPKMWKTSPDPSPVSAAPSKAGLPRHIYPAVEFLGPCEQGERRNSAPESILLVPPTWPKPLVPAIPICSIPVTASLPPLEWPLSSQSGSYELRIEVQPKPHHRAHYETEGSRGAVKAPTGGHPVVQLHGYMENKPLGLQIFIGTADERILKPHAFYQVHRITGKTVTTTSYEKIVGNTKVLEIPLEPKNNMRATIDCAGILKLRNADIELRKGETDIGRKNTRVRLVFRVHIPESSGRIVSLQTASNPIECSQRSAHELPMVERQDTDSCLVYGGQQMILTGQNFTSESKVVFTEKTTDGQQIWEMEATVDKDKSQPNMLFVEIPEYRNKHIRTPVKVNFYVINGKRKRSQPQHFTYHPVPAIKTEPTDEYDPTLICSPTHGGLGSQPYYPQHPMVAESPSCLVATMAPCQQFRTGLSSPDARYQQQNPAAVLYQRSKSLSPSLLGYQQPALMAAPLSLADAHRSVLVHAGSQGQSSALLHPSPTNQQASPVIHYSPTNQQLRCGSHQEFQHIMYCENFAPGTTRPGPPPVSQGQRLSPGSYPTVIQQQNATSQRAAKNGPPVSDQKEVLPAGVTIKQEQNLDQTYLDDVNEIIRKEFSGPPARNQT
Chain of UniProt Q8NI08 (Q8NI08 whole entry, looked up): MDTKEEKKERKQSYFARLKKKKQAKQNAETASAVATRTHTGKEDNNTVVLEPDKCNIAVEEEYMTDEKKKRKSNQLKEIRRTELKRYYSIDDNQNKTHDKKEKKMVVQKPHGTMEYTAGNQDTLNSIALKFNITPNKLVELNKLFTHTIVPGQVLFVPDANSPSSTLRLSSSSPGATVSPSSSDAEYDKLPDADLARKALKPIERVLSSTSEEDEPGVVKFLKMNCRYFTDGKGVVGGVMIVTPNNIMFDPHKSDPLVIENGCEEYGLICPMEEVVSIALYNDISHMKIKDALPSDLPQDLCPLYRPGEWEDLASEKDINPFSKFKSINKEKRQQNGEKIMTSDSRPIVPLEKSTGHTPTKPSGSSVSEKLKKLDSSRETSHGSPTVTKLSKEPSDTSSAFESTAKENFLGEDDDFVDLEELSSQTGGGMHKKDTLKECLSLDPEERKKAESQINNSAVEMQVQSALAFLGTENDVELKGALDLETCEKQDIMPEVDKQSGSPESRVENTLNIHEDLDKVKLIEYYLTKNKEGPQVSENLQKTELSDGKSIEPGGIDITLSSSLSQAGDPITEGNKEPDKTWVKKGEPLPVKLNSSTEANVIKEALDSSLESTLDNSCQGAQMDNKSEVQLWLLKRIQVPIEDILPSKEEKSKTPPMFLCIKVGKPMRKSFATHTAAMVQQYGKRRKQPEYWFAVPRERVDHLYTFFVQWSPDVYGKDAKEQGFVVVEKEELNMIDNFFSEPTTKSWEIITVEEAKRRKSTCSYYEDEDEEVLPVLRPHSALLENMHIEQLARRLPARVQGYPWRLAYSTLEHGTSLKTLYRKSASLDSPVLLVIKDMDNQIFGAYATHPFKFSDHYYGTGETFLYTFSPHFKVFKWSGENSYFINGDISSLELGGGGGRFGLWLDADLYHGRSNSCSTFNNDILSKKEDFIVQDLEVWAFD
Chain of UniProt O75607 (O75607 whole entry, looked up): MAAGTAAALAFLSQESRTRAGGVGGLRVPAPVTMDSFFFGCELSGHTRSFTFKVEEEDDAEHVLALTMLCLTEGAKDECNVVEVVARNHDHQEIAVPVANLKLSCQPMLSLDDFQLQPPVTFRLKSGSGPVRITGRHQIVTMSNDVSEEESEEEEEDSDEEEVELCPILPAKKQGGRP
Chain of UniProt Q86WC4 (Q86WC4 whole entry, looked up): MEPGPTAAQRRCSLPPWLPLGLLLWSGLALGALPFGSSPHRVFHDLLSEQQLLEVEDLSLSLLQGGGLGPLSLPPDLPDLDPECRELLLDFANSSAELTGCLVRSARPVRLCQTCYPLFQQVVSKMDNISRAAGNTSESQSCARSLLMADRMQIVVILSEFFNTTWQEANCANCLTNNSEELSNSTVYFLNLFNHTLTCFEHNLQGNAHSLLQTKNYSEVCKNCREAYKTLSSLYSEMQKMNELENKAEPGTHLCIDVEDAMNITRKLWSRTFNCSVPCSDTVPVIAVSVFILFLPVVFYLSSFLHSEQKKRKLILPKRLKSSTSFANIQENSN
Chain of UniProt O75323 (O75323 whole entry, looked up): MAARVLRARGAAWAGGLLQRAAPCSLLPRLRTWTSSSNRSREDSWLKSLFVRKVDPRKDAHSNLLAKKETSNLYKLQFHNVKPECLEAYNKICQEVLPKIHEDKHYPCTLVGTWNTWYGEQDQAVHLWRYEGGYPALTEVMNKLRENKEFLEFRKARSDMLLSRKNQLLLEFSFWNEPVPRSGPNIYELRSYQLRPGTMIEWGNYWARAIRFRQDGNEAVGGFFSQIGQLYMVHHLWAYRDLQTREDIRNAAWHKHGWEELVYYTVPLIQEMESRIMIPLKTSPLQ
Chain of UniProt Q92621 (Q92621 whole entry, looked up): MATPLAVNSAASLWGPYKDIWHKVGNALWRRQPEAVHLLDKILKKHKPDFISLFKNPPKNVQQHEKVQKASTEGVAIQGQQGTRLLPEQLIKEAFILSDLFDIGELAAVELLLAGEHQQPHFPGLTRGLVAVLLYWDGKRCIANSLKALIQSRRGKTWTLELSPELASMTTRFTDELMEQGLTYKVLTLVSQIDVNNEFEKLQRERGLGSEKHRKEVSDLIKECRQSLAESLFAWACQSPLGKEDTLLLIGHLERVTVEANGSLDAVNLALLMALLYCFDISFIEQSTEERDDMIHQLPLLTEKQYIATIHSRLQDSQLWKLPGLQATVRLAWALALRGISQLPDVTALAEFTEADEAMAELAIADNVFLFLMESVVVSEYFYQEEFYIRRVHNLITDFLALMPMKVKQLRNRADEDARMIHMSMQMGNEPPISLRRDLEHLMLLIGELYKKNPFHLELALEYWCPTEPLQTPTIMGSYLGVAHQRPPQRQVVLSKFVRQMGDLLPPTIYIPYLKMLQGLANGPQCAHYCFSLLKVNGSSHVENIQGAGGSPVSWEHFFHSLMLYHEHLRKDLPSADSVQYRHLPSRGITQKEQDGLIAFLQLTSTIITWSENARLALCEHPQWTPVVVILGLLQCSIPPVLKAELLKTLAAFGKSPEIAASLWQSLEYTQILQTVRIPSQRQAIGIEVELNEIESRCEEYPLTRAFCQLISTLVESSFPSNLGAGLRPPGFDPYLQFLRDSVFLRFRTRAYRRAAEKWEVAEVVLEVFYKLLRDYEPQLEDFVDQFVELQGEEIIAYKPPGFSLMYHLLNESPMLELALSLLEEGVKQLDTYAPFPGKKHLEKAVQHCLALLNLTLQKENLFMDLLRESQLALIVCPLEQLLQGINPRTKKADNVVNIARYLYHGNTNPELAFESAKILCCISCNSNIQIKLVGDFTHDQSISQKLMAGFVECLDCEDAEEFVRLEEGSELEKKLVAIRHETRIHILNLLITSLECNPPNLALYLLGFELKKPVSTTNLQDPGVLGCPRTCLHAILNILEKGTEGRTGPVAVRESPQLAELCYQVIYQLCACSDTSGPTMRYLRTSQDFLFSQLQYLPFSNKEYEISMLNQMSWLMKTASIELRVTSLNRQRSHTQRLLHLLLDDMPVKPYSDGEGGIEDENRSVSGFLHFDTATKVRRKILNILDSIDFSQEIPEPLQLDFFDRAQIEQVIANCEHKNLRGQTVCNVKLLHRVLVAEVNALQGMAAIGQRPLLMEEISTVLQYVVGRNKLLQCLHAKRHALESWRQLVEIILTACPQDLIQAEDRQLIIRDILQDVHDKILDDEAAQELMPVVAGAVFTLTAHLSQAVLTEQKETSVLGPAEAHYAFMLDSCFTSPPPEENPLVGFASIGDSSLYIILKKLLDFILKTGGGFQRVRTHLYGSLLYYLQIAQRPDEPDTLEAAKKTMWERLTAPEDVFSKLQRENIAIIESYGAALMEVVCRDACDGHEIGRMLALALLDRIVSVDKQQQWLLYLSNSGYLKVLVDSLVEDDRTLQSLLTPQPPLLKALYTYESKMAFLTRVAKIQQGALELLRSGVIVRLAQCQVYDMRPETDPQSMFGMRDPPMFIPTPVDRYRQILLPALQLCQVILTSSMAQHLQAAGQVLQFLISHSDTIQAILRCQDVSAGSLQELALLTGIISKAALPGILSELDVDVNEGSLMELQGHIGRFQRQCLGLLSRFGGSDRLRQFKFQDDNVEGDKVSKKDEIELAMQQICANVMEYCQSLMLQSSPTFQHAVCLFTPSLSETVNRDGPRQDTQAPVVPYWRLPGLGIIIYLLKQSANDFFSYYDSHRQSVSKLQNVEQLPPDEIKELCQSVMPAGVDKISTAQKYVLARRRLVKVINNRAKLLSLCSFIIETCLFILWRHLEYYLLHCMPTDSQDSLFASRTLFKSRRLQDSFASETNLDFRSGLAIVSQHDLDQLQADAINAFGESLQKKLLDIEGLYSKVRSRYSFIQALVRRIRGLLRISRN
Chain of UniProt Q9BRP4 (Q9BRP4 whole entry, looked up): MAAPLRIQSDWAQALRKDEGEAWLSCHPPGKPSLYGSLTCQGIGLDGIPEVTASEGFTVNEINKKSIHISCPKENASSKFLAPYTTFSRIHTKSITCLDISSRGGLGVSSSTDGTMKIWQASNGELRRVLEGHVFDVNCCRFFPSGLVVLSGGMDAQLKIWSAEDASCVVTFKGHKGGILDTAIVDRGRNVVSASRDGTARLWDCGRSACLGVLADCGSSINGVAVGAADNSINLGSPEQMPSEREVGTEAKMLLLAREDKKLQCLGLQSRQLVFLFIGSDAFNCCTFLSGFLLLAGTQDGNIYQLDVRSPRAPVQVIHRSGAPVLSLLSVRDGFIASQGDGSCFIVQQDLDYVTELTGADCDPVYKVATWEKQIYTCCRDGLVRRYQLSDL

Target	log2 fold change [1]	log2 fold change (filanesib)	log2 fold change (zotarolimus)	log2 fold change (idasanutlin)	log2 fold change (alisertib)	log2 fold change [2]	log2 fold change (gefitinib)	log2 fold change [3]	log2 fold change (lapatinib)	log2 fold change (pictilisib)
NHLRC2 (UniProt Q8NBF2)	-0.084	-0.062	-0.001	-0.061	0.1	0.061	-0.011	0.123	-0.057	0.062
NDUFS4 (UniProt O43181)	-0.018	-0.019	-0.022	0.035	-0.074	-0.077	-0.008	0.036	0.029	-0.122
NBN (UniProt O60934)	-0.039	-0.007	0.039	-0.053	0.057	0.028	0.03	-0.019	0.008	-0.035
NEMP1 (UniProt O14524)	-0.041	-0.247	-0.021	0.034	-0.084	-0.487 (active)	-0.021	0.006	0.001	-0.02
MYH11 isoform 2 (UniProt P35749)	0.027	-0.002	0.022	-0.045	0.033	0.067	0.025	-0.033	0.018	-0.035
PACS1 (UniProt Q6VY07)	0.105	0.047	0.008	-0.005	0.006	0.054	0.043	0.002	0.013	0.021
MSH3 (UniProt P20585)	-0.074	0.005	0.036	-0.004	0.008	0.093	0.005	0	0.042	-0.006
NDUFA4 (UniProt O00483)	-0.022	-0.031	-0.019	0.038	-0.024	-0.044	0.024	0.019	0.048	-0.025
NMD3 (UniProt Q96D46)	0.004	-0.221	0.008	-0.095	-0.034	0.108	0.007	0.016	0	0.089
NIPSNAP2 (UniProt O75323)	0.074	-0.065	0.008	-0.022	0.003	0.007	0.045	-0.038	0.224 (active)	0.079
MIS12 (UniProt Q9H081)	0.079	0.004	0.077	-0.011	0.06	0.035	0.026	0.032	-0.048	-0.005
NFATC2 (UniProt Q13469)	0.015	0.161	-0.084	0.058	0.147	-0.036	0.031	-0.152	-0.001	-0.029
NUMBL (UniProt Q9Y6R0)	-0.079	0.128	-0.012	-0.061	-0.168	0.005	0.036	-0.149	0.012	-0.022
NIPSNAP3B (UniProt Q9BS92)	-0.033	-0.168	0.013	0.046	-0.046	-0.071	-0.138	0.009	-0.09	0.002
NME1 isoform 2 (UniProt P15531)	0.017	0.007	0.001	0.022	0.062	0.021	-0.063	0.141	-0.009	0.666 (active)
OSTM1 (UniProt Q86WC4)	-0.012	-0.122	0.007	0.002	-0.015	-0.09	-0.066	0.002	0.056	0.055

Target	log2 fold change [1]	log2 fold change (filanesib)	log2 fold change (zotarolimus)	log2 fold change (idasanutlin)	log2 fold change (alisertib)	log2 fold change [2]	log2 fold change (gefitinib)	log2 fold change [3]	log2 fold change (lapatinib)	log2 fold change (pictilisib)
MRPL47 (UniProt Q9HD33)	-0.068	0.183	0.072	-0.042	-0.087	-0.033	-0.134	-0.186	0.072	0.745 (active)
MRPS33 (UniProt Q9Y291)	-0.033	0.002	0.043	-0.167	-0.052	-0.057	0	0.008	0.036	-0.1
NPM3 (UniProt O75607)	0.123	0.116	0.104	0.258	-0.205	0.006	-0.011	-0.069	-0.003	-0.025
MRPL34 (UniProt Q9BQ48)	-0.074	0.081	0.072	0.029	-0.089	-0.045	-0.105	-0.164	0.028	-0.102
NEU1 (UniProt Q99519)	0.153	-0.107	0.001	0.015	-0.123	-0.05	-0.091	-0.073	-0.015	-0.113
MORF4L2 (UniProt Q15014)	-0.149	0.146	-0.044	0.045	-0.066	-0.085	-0.048	-0.074	0.03	-0.063
MRPS27 isoform 2 (UniProt Q92552)	0.062	0.029	0.068	-0.124	-0.05	-0.024	0.016	-0.014	0.036	-0.038
NSDHL (UniProt Q15738)	0.006	-0.11	0.04	0.208	0.033	-0.062	0.021	0	0.185	0.023
MORC3 (UniProt Q14149)	0.013	-0.04	0.015	0.021	0.039	0.146	-0.082	0	-0.058	0.196
NDUFAF6 (UniProt Q330K2)	0.183	-0.177	-0.006	0.03	-0.199	-0.165	-0.018	0.061	-0.007	0
NASP (UniProt P49321)	0.01	-0.009	0.05	-0.021	-0.03	0.029	0.001	-0.023	-0.023	0.007
NUP205 (UniProt Q92621)	0.015	0.01	0.009	-0.08	-0.014	0.058	-0.011	-0.008	-0.03	-0.01
NCOA7 (UniProt Q8NI08)	-0.043	-0.046	0.035	-0.034	-0.034	0.043	-0.014	0.014	0.01	-0.045
PAAF1 (UniProt Q9BRP4)	-0.013	-0.082	-0.008	-0.026	-0.062	0.026	-0.002	0.047	0.027	0.048
MYLK (UniProt Q15746)	-0.293	0.041	0.01		-0.095	0.043	0.342	0.16	0.06	0.098
OSBPL3 (UniProt Q9H4L5)	-0.052	0.582	0.14	0.277		-0.688	0.174		0.391	
